Potency and affinity values are given separately. Inconclusive results are not listed. Entries that show only a call come without a potency. The source made the active and inactive calls. The rule behind the calls is not given here.
experiment: IGROV1 cell killing – plate reader, dry powder samples, PAX8 inhibitor project, dose response (AID 743043); settings: IGROV1 ovarian cancer cell cytotoxicity; series mostly up to 35 µM;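 note: more negative means fewer viable cells or more cytotoxicity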

| SMILES | outcome |
| --- | --- |
| C[C@@H]1CN([C@@H](C)CO)C(=O)Cc2cc(N(C)C)ccc2O[C@H]1CN(C)Cc1ccc(Oc2ccccc2)cc1 | inactive |
| Cc1ccc(S(=O)(=O)Nc2ccc3c(c2)C(=O)N([C@@H](C)CO)C[C@@H](C)[C@@H](CN(C)Cc2ccc(C(F)(F)F)cc2)OCCCC[C@@H](C)O3)cc1 | inactive |
| Cc1cccc(-c2ccc([C@H]3[C@H](CO)N4CCCCN(S(=O)(=O)c5ccccc5C)C[C@@H]34)cc2)c1 | inactive |
| C[C@H]1CCCCO[C@@H](CN(C)C(=O)Nc2ccc(C(F)(F)F)cc2)[C@@H](C)CN([C@@H](C)CO)C(=O)c2cc(NS(=O)(=O)c3cn(C)cn3)ccc2O1 | inactive |
| C[C@@H]1CN([C@H](C)CO)C(=O)c2cc(NC(=O)Nc3ccccc3)ccc2O[C@@H](C)CCCCO[C@H]1CN(C)Cc1ccc(Cl)c(Cl)c1 | inactive |
| C[C@H]1CCCCO[C@@H](CN(C)C)[C@@H](C)CN([C@@H](C)CO)C(=O)c2cc(NC(=O)Nc3ccc(C(F)(F)F)cc3)ccc2O1 | inactive |
| C[C@H](CO)N1C[C@H](C)[C@@H](CN(C)Cc2ccc(-c3ccccc3)cc2)Oc2ccc(NC(=O)Cc3ccccc3)cc2CC1=O | inactive |
| C[C@H](CO)N1C[C@H](C)[C@H](CN(C)C(=O)NC2CCCCC2)Oc2cc(C#Cc3ccc(F)cc3)ccc2S1(=O)=O | inactive |
| O=C(Nc1ccc(C(F)(F)F)cc1)N1C[C@@H]2N[C@H](C1)C2c1ccc(-c2ccccc2)cc1 (stereo partly specified) | inactive |
| C[C@@H]1CCCCO[C@H](CN(C)Cc2ccc(C(F)(F)F)cc2)[C@H](C)CN([C@@H](C)CO)C(=O)c2cc(NC(=O)Nc3ccc(F)cc3)ccc2O1 | inactive |
| Cc1ccc(S(=O)(=O)Nc2ccc3c(c2)C(=O)N([C@@H](C)CO)C[C@@H](C)[C@@H](CN(C)Cc2ccc(C(F)(F)F)cc2)OCCCC[C@H](C)O3)cc1 | inactive |
| C[C@H](CO)N1C[C@H](C)[C@H](CN(C)C(=O)NC2CCCCC2)OCCCC[C@H](C)Oc2ccc(NC(=O)Nc3ccc(C(F)(F)F)cc3)cc2C1=O | inactive |
| C[C@@H]1CN([C@@H](C)CO)S(=O)(=O)c2ccc(C#Cc3ccc(F)cc3)cc2O[C@H]1CN(C)C(=O)NC1CCCCC1 | inactive |
| C[C@@H]1CN([C@@H](C)CO)C(=O)Cc2cc(NC(=O)c3ccncc3)ccc2O[C@@H]1CN(C)Cc1ccc(-c2ccccc2)cc1 | inactive |
| Cc1ccc(S(=O)(=O)Nc2ccc3c(c2)C(=O)N([C@@H](C)CO)C[C@@H](C)[C@@H](CN(C)Cc2ccc(Cl)c(Cl)c2)OCCCC[C@@H](C)O3)cc1 | inactive |
| O=C(C[C@H]1CC[C@@H]2[C@H](COC[C@@H](O)CN2Cc2ccc(F)cc2)O1)NCc1ccccc1Cl | inactive |
| CCCC#Cc1ccc([C@@H]2[C@H]3CN(S(=O)(=O)c4ccccc4F)CCCCN3[C@H]2CO)cc1 | inactive |
| Cc1ccc(S(=O)(=O)N[C@@H]2C=C[C@@H](CC(=O)N3CCC(Cc4ccccc4)CC3)O[C@@H]2CO)cc1 | inactive |
| COc1cccc(S(=O)(=O)N(C)C[C@H]2OCc3ccccc3-c3c(n(C)c4ccccc34)C(=O)N([C@@H](C)CO)C[C@H]2C)c1 | inactive |
| C[C@@H]1CN([C@@H](C)CO)C(=O)c2ccccc2-c2ccccc2CO[C@@H]1CN(C)Cc1ccc2c(c1)OCCN2C | inactive |
| C[C@@H]1CCCCO[C@H](CN(C)Cc2ccccc2)[C@H](C)CN([C@H](C)CO)C(=O)c2cc(NC(=O)Nc3ccc(C(F)(F)F)cc3)ccc2O1 | inactive |
| O=C(C[C@H]1CC[C@H]2[C@@H](COC[C@@H](O)CN2Cc2ccc(F)cc2)O1)NCc1ccccc1Cl | inactive |
| C[C@@H]1CN([C@@H](C)CO)C(=O)Cc2cc(NC(=O)C3CC3)ccc2O[C@H]1CN(C)Cc1ccc(-c2ccccc2)cc1 | inactive |
| COc1ccc(S(=O)(=O)N2CCCCN3[C@H](C2)[C@@H](c2ccc(C#CC(C)C)cc2)[C@@H]3CO)cc1 | inactive |
| C[C@@H]1CCCCO[C@@H](CN(C)C(=O)Nc2ccccc2)[C@H](C)CN([C@H](C)CO)C(=O)c2cc(NC(=O)Nc3ccc(C(F)(F)F)cc3)ccc2O1 | inactive |
| C[C@@H]1CCCCO[C@H](CN(C)Cc2ccc(C(F)(F)F)cc2)[C@@H](C)CN([C@@H](C)CO)C(=O)c2cc(NS(=O)(=O)c3cccs3)ccc2O1 | inactive |
| COc1ccc(S(=O)(=O)Nc2ccc3c(c2)C(=O)N([C@@H](C)CO)C[C@H](C)[C@H](CN(C)Cc2ccc(C(F)(F)F)cc2)OCCCC[C@@H](C)O3)cc1 | inactive |
| C[C@@H]1CN([C@@H](C)CO)C(=O)Cc2cc(NS(=O)(=O)c3ccc(F)cc3)ccc2O[C@H]1CN(C)Cc1ccc(Oc2ccccc2)cc1 | inactive |

experiment: OVCAR-3 cell viability loss – plate reader, dry powder samples, PAX8 inhibitor project, dose response (AID 743044); settings: NIH:OVCAR-3 ovarian cancer cell viability; max activity: at 35 µM, stronger effect = lower value unless noted; series mostly up to 50 µM

| SMILES | max activity |
| --- | --- |
| COc1ccc(S(=O)(=O)Nc2ccc3c(c2)CC(=O)N([C@@H](C)CO)C[C@@H](C)[C@H](CN(C)Cc2ccc(-c4ccccc4)cc2)O3)cc1 | 35.7% [at 1 µM, stronger effect = lower value] (inactive) |
| C[C@H](O)C#Cc1cnc2c(c1)C(=O)N([C@H](C)CO)C[C@H](C)[C@H](CN(C)Cc1ccc(-c3ccccc3)cc1)O2 | 9.01% [at 0.26 µM, stronger effect = lower value] (inactive) |
| O=C(c1ccc(F)cc1)N1C[C@@H]2N[C@H](C1)C2c1ccc(-c2ccc(F)cc2)cc1 (stereo partly specified) | -17.2% [at 4.2 µM, stronger effect = lower value] (inactive) |
| C[C@H](O)C#Cc1ccc2c(c1)O[C@H](CN(C)Cc1ccc(-c3ccccc3)cc1)[C@@H](C)CN([C@H](C)CO)S2(=O)=O | 15.2% [at 16 µM, stronger effect = lower value] (inactive) |
| C[C@@H]1CN([C@H](C)CO)C(=O)Cc2cc(NS(=O)(=O)c3ccccc3)ccc2O[C@@H]1CN(C)S(=O)(=O)c1ccc(Cl)cc1 | 47.5% (inactive) |
| C[C@@H]1CCCCO[C@H](CN(C)C)[C@H](C)CN([C@H](C)CO)C(=O)c2cc(NC(=O)Nc3cccc4ccccc34)ccc2O1 | 24.8% [at 4.2 µM, stronger effect = lower value] (inactive) |
| C[C@@H]1CN([C@H](C)CO)C(=O)c2c(c3ccccc3n2C)-c2ccccc2CO[C@@H]1CN(C)C | 18.1% [at 0.5 µM, stronger effect = lower value] (inactive) |
| COc1ccccc1S(=O)(=O)N(C)C[C@@H]1Oc2cc(C#CCC3CCCC3)ccc2S(=O)(=O)N([C@@H](C)CO)C[C@@H]1C | -15.5% (inactive) |
| CCCN(C)C[C@H]1OCCCC[C@@H](C)Oc2ccc(NC(=O)c3ccccc3)cc2C(=O)N([C@H](C)CO)C[C@H]1C | 25.8% [at 0.5 µM, stronger effect = lower value] (inactive) |
| C[C@@H]1CN([C@@H](C)CO)C(=O)Cc2cc(NC(=O)Nc3ccc(F)cc3)ccc2O[C@H]1CN(C)CC1CCCCC1 | 14.9% [at 2.1 µM, stronger effect = lower value] (inactive) |
| O=C(Nc1cccc(F)c1)N[C@@H]1CC[C@@H](CCNS(=O)(=O)c2cccc(Cl)c2)O[C@@H]1CO | -20.4% [at 0.5 µM, stronger effect = lower value] (inactive) |
| C[C@@H]1CN([C@@H](C)CO)C(=O)Cc2cc(N(C)C)ccc2O[C@H]1CN(C)Cc1ccc(Oc2ccccc2)cc1 | -11.3% [at 4.2 µM, stronger effect = lower value] (inactive) |
| Cc1ccc(S(=O)(=O)Nc2ccc3c(c2)C(=O)N([C@@H](C)CO)C[C@@H](C)[C@@H](CN(C)Cc2ccc(C(F)(F)F)cc2)OCCCC[C@@H](C)O3)cc1 | -26.4% [at 8 µM, stronger effect = lower value] (inactive) |
| Cc1cccc(-c2ccc([C@H]3[C@H](CO)N4CCCCN(S(=O)(=O)c5ccccc5C)C[C@@H]34)cc2)c1 | -11.5% (inactive) |
| C[C@H]1CCCCO[C@@H](CN(C)C(=O)Nc2ccc(C(F)(F)F)cc2)[C@@H](C)CN([C@@H](C)CO)C(=O)c2cc(NS(=O)(=O)c3cn(C)cn3)ccc2O1 | -16.1% (inactive) |
| C[C@@H]1CN([C@H](C)CO)C(=O)c2cc(NC(=O)Nc3ccccc3)ccc2O[C@@H](C)CCCCO[C@H]1CN(C)Cc1ccc(Cl)c(Cl)c1 | -19.3% (inactive) |
| C[C@H]1CCCCO[C@@H](CN(C)C)[C@@H](C)CN([C@@H](C)CO)C(=O)c2cc(NC(=O)Nc3ccc(C(F)(F)F)cc3)ccc2O1 | -16.2% [at 8 µM, stronger effect = lower value] (inactive) |
| C[C@H](CO)N1C[C@H](C)[C@@H](CN(C)Cc2ccc(-c3ccccc3)cc2)Oc2ccc(NC(=O)Cc3ccccc3)cc2CC1=O | -13.7% [at 0.5 µM, stronger effect = lower value] (inactive) |
| C[C@H](CO)N1C[C@H](C)[C@H](CN(C)C(=O)NC2CCCCC2)Oc2cc(C#Cc3ccc(F)cc3)ccc2S1(=O)=O | -20.7% (inactive) |
| O=C(Nc1ccc(C(F)(F)F)cc1)N1C[C@@H]2N[C@H](C1)C2c1ccc(-c2ccccc2)cc1 (stereo partly specified) | 13.9% [at 0.26 µM, stronger effect = lower value] (inactive) |
| C[C@@H]1CCCCO[C@H](CN(C)Cc2ccc(C(F)(F)F)cc2)[C@H](C)CN([C@@H](C)CO)C(=O)c2cc(NC(=O)Nc3ccc(F)cc3)ccc2O1 | -17.3% (inactive) |
| Cc1ccc(S(=O)(=O)Nc2ccc3c(c2)C(=O)N([C@@H](C)CO)C[C@@H](C)[C@@H](CN(C)Cc2ccc(C(F)(F)F)cc2)OCCCC[C@H](C)O3)cc1 | -14.9% [at 2.1 µM, stronger effect = lower value] (inactive) |
| C[C@H](CO)N1C[C@H](C)[C@H](CN(C)C(=O)NC2CCCCC2)OCCCC[C@H](C)Oc2ccc(NC(=O)Nc3ccc(C(F)(F)F)cc3)cc2C1=O | 11.8% [at 2.1 µM, stronger effect = lower value] (inactive) |

Reference: PubChem BioAssay
